FGF22 binding – FGF22 (human) thermal shift binding. Q9HCT0. recombinant FGF22 thermal shift, SYPRO orange fluorescence; percent of sucrose octasulfate shift, DMSO zero. activity (Tm shift, normalised), % at 9.99 µM. actives 1.5% (n = 340,000). AID 651658;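 active = mean Tm shift, scaled 0 neutral to 100 positive control, at about 1.3% or above, every replicate too, limit read from the data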
Casp6 inh – caspase-6 (human) enzyme inhibition. P55212. purified caspase-6, Z-VEID-R110 cleavage fluorescence. inhibition, % at 12.5 µM. actives 0.53% (n = 350,000);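 active = mean inhibition across replicates at least about 35%, with every replicate also reaching that limit, limit read from the data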;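 also: 0% = median of neutral control wells and 100% = no fluorescence left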
GSIS activator – GLuc luminescence reporter in INS-1E cells, primary screen for activators of glucose-dependent secretion of insulin; INS-1E GLuc reporter insulin secretion, 2-3 h; activation, % at 16.6 µM; actives 0.61% (n = 370,000); AID 743287;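 active = lowest replicate activation of at least 40%, so every replicate reaches that level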;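 also: 0% = median of neutral control wells and 100% = median of IBMX positive control wells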
SIRT5 inh – sirtuin-5 (human) deacylase inhibition; Purified SirT5, succinyl-peptide AMC, trypsin-coupled fluorescence; inhibition, % at 15 µM; actives 1.1% (n = 330,000); AID 652115; in the data active = inhibition above about 15%
ERAP1 HTS inh – blocks human ERAP1 aminopeptidase activity; inhibition, % at 10.7 µM; recombinant ERAP1, Leu-AMC fluorescence, 60 min; actives 0.15% (n = 340,000);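 active = mean replicate inhibition of at least 30%, or all replicates individually reaching that 30% level; inactive = mean below 30% and not every replicate reaching it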;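 also: 0% = neutral control wells and 100% = L-leucinethiol positive control wells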
Numbers without * were called inactive; . = not tested or not shown; ! = not active in a repeat. An excerpt weighted towards active compounds, which were near 3.3% of everything screened.

SMILES | FGF22 binding | Casp6 inh | GSIS activator | SIRT5 inh | ERAP1 HTS inh
Clc1ccc(Cl)c(OCCN2CCCC2)c1 | 0 | -6 | . | 16* | -1
COc1cc(N2C(=O)C=CC2=O)ccc1N1C(=O)C=CC1=O | 0 | -1 | . | . | 48*
COc1ccc(S(=O)(=O)Nc2ccc3c(c2)C(=O)N([C@@H](C)CO)C[C@H](C)[C@@H](CN(C)C(=O)C2CCCCC2)OCCCC[C@@H](C)O3)cc1 | 0 | 1 | -31 | 7 | 0
COc1cc2c(cc1OC)[C@H](C)N(C(=O)COc1ccccc1)CC2 | 0 | -2 | 11 | 0 | -4
COC(=O)CN(c1cccc(C)c1)S(=O)(=O)c1ccccc1 | 0 | -1 | 46* | 0 | 4
C[C@@H]1CN([C@@H](C)CO)C(=O)c2cc(-c3cccc(F)c3)cnc2O[C@H]1CN(C)C(=O)Nc1cc(F)ccc1F | 0 | -1 | -21 | 23* | 0
O=C(C[C@H]1CC[C@H]2[C@@H](COC[C@H](O)CN2Cc2ccccc2F)O1)N[C@@H]1CCN(Cc2ccccc2)C1 | 0 | 0 | -17 | -2 | 0
CO[C@H]1CN(C)C(=O)c2cc(NC(=O)c3nc4ccccc4s3)ccc2OC[C@H](C)NC[C@H]1C | 0 | -2 | 7 | 1.9* | 2
O=C(O)C(c1ccccc1)N1C(=O)/C(=C\c2ccc(-c3ccccc3Cl)o2)SC1=S (stereo unspecified) | 0 | 86* | -31 | 33* | 4
Cc1ccc(CNC(=O)C2CCCN(c3nc4ccsc4c(=O)s3)C2)cc1 (stereo unspecified) | 0 | -2 | 5 | 18* | 4
O=C(O)c1ccccc1C(=O)OC1CCCC2CCCC21 (stereo unspecified) | 43* | -4 | . | . | -6
C[C@H](NC(=O)[C@@H]1[C@@H](CO)[C@@H]2Cn3c(cccc3=O)[C@@H]2N1S(C)(=O)=O)c1ccccc1 | 0 | 0 | 6 | -3 | 5
C[C@@H]1CN([C@@H](C)CO)C(=O)c2cc(NS(=O)(=O)c3cccs3)ccc2O[C@@H]1CN(C)Cc1ccc(-c2ccccc2)cc1 | -1 | 2 | -10 | 0 | -5
C[N+]1(CC2COC3(CCCCC3)O2)CCCCC1 (stereo unspecified) | 41 | -4 | 9 | -2 | 54*
C[C@H](CO)N1C[C@H](C)[C@@H](CN(C)C(=O)NC2CCCCC2)Oc2ccc(NS(=O)(=O)c3ccccc3)cc2CC1=O | 0 | 3 | 1 | 4 | -3
COc1ccc2c3c([nH]c2c1)[C@@H](CO)N(C(=O)Cc1ccccc1)CC31CN(C)C1 | . | -1 | -18 | -3 | -1
CC1=C(/C=C/C(C)=N\NC(=O)c2ccncc2)C(C)(C)CCC1 | 0 | -4 | -2 | 4 | -7
CCCC(=O)N(C1CC(C)C(C#N)(C#N)C1(C#N)C#N)N(C)C (stereo unspecified) | 0 | 1 | 7 | 0 | -1
C[C@H]1CN([C@@H](C)CO)C(=O)Cc2cc(NC(=O)Nc3ccc(F)cc3)ccc2O[C@@H]1CN(C)S(C)(=O)=O | 0 | -1 | 1 | 18* | 3
COc1cc(C(=O)C(=O)c2ccc(O)c(OC)c2)ccc1O | 0 | 1 | 43* | 3 | 4
Cc1ccccc1P(=O)(c1ccccc1)c1ccccc1C | 44* | 2 | . | . | 5
C[C@H]1CN([C@@H](C)CO)C(=O)c2cc(NC(=O)CCN3CCOCC3)ccc2O[C@H]1CN(C)S(=O)(=O)c1ccc(F)cc1 | 0 | -1 | 36 | . | 3
COc1ccc(NC(=O)CC2C(=O)N(Cc3cccs3)C(=S)N2C(C)C)cc1 (stereo unspecified) | 0 | 4 | -62 | 31* | .
C[C@@H]1CN([C@@H](C)CO)C(=O)c2cc(C#Cc3cccc(F)c3)cnc2O[C@@H]1CN(C)C(=O)c1ccccc1F | -1 | 1 | -15 | -4 | 8
C[C@H](CO)N1C[C@H](C)[C@@H](CN(C)C(=O)Cc2ccccc2)Oc2cc(C#CC3CCCC3)ccc2S1(=O)=O | 0 | . | -1 | 15* | 0
SMILES | FGF22 binding | Casp6 inh | GSIS activator | SIRT5 inh | ERAP1 HTS inh
CCc1nnc(NC(=O)CN2C(=O)NC3(CC(C)CC(C)(C)C3)C2=O)s1 (stereo unspecified) | 1 | 1 | -2 | -1 | 1
C[C@@H]1CN([C@H](C)CO)S(=O)(=O)c2ccc(-c3ccc(F)cc3)cc2O[C@@H]1CN(C)C(=O)C1CC1 | . | . | -22 | . | .
CN(C)S(=O)(=O)Oc1ccsc1C(=O)Nc1ccc(Br)cc1 | 57* | -5 | 2 | -3 | -3
C[C@H](CO)N1C[C@H](C)[C@H](CN(C)Cc2cccc(C(=O)O)c2)OCc2ccccc2-c2c(n(C)c3ccccc23)C1=O | 0 | -2 | 9 | -3 | -2
COc1ccc(S(=O)(=O)Nc2ccc3c(c2)C(=O)N([C@@H](C)CO)C[C@H](C)[C@@H](CN(C)S(=O)(=O)c2ccccc2)OCCCC[C@@H](C)O3)cc1 | 0 | . | -9 | 21* | .
CO[C@H]1CN(C)C(=O)c2ccc(NC(=O)C3CC3)cc2OC[C@H](C)N(C(=O)C2CCOCC2)C[C@H]1C | 0 | -1 | 1 | -5 | 0
O=C(Nc1nc(-c2ccc(S(=O)(=O)N3CCOCC3)cc2)cs1)c1ccccc1 | 44* | -2 | -6 | . | -1
CC(=O)N1CCN(Cc2nc(-c3cccc(Cl)c3)no2)CC1 | 43* | 1 | 2 | 3 | 5
COc1cccc(-n2c(=O)c3ccccc3n(CC(=O)NCC3CCCO3)c2=O)c1 (stereo unspecified) | 0 | -4 | 75* | -1 | -2
O=C(c1cccs1)N1CCN(c2nc3c(F)cc(F)cc3s2)CC1 | 0 | 1 | -35 | 18* | 3
COc1ccc(C=Nc2ccc3[nH]ncc3c2)c(O)c1 | 43* | 2 | 20 | -1 | 0
O=C1C=C(Nc2ccccc2C(=O)O)c2ccccc2C1=O | -1 | 89* | -47 | 3 | -3
CO[C@@H]1CN(C)C(=O)c2cc(NC(=O)C3CC3)ccc2OC[C@@H](C)N(CC2CCCC2)C[C@@H]1C | 0 | -4 | 5 | -9 | -1
CCn1nnc(NC(=O)c2ccc([N+](=O)[O-])o2)n1 | 43* | 2 | -11 | . | -2
